Measurements reported in PubChem BioAssay (NCI).
This is part of a sample that, as a whole, favours compounds with a hit. Of some 83,000 tested, about 20% had one in any assay.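 Percent growth is the endpoint: 0 to 100 indicates growth inhibition (40 means 60% inhibition), 0 means no net growth, and negative values indicate cell death.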 Unmarked numbers belong to inactive results. Activity calls are given as the source filed them.

tested on: A498 renal; experiment: NCI-60 one-dose screen, 48 h (100 = growth as untreated, 0 = no growth, -100 = all killed); conditions: 10 µM unless noted
Method: Growth inhibition of the A498 human tumor cell line is measured as a screen for anti-cancer activity. Cells are grown in 96 well plates and exposed to the test compound for 48 hours. Compounds are tested at a single concentration, which is 10^-5 M for most compounds. The reported endpoint is percent growth (GI% or GIPRCNT), where numbers from 0 - 100% represent growth inhibition, and numbers from -100% - 0 represent cell death. For example, a value of 40 represents 60% growth inhibition. A value of 0 means no net growth occurred over the course of the experiment. A value of -40 indicates 40% of cells at the beginning of the experiment died by the end of the experiment. A value of -100 means all cells are dead at the end of the experiment.
NCI-60 Human Tumor Cell Lines Screen was performed using the standard one-dose NCI protocol, which is described in more detail at https://dtp.cancer.gov/discovery_development/nci-60/default.htm.
Compounds with GIPRCNT values below 10 were considered active. Activity score was based on GIPRCNT using the following formula: […]
Score is 0 for GIPRCNT values of 100 or above, 50 for GIPRCNT values of 0, and 100 for GIPRCNT values of -100.

SMILES | growth
CCCCCn1c(=N)n(CC(O)COc2cccc(C)c2)c2ccccc21 (stereo not given) | -3.77% (active)
CC1=C(C/C=C(\C)CCC[C@H](C)CCC[C@H](C)CCCC(C)C)C(=O)c2ccccc2C1=O | 101%
Cc1nc2cc(Nc3nc(NCCO)nc(Nc4ccc(F)cc4)n3)ccc2n1Cc1ccccc1 | 66.2%
Cc1nn2c(-c3nc4ccc(Cl)cc4[nH]3)c(-c3ccc(F)cc3)nc2s1 | 76.8%
CNc1ccc(Br)cc1-c1n[nH]c(=O)[nH]c1=O | 89.7%
CN(C)c1ccc(/C=C(\C#N)c2cc3ccccc3n2C)cc1 | -9.38% (active)
Cc1nc2cc(Nc3nc(Cl)nc(Nc4ccc(F)cc4)n3)ccc2n1Cc1ccccc1 | 69.3%
CC1=CN2C(=NC3=C(CCCC/C3=C\c3ccccc3)C2c2ccccc2)S1 (stereo not given) | 117%
O=C(c1ccccc1)C(Br)C(Br)c1cccc([N+](=O)[O-])c1 (stereo not given) | 48.2%
Cc1nc2cc(Nc3nc(Nc4ccc(F)cc4)nc(N4CCCC4)n3)ccc2n1Cc1ccccc1 | -19.3% (active)
O=C1c2ccccc2C(=O)c2c(Nc3ccc(CCO)cc3)ccc(O)c21 | 51.5%
O=C1/C(=C/c2ccc(Cl)cc2)CN(Cc2cn(CCCNc3ccnc4cc(Cl)ccc34)nn2)C/C1=C\c1ccc(Cl)cc1 | -61.3% (active)
Cc1ccc(S(=O)(=O)N(c2ccc(Cl)cc2)c2ccc(Br)cc2C(=O)O)cc1 | 111%
O=C1c2[nH]cc(CN[C@@H]3CCCN3)c2C(=O)c2c1c(O)c1ccccc1c2O | 38.1%
COc1ccc(C(=O)COc2cccc(/C=C3\CSc4ccc(C)cc4C3=O)c2)cc1 | 112%
O=c1nc(NO)[nH]c(=O)n1Cc1ccc(F)cc1 | 128%
O=[N+]([O-])c1ccc(C=C2C(Cl)=C(Cl)C(Cl)=C2Cl)cc1 | 104%
Cc1ccc2c(c1)c(Sc1ccc(C(=O)NO)cc1)c1n2CN(C)CC1 | 6.35% (active)
COc1cc(-c2nc(SC(C)C)nc(Nc3ccccc3C)c2C#N)cc(OC)c1OC | 88.4%
CCCCC(=O)N/N=C/c1cc(I)cc(I)c1O | 70.4%

SMILES | growth
COC(=O)/C=C1/CCC2C3CCC4=CC(=O)C(Br)CC4(C)C3C(=O)CC12C (stereo not given) | 117%
Cc1nc2cc(Nc3nc(Nc4ccc(F)cc4)nc(-c4cccs4)n3)ccc2n1Cc1ccccc1 | 56%
COC(=O)c1ccc(C(=O)Nc2ccccc2N)cc1 | 80.5%
CC(=O)OC[C@H](O)[C@@]1(O)CC[C@H]2[C@@H]3CCC4=CC(=O)CC[C@]4(C)[C@H]3[C@@H](O)C[C@@]21C | 112%
Cc1nc2cc(Nc3nc(N4CCOCC4)nc(N4CCN(C)CC4)n3)ccc2n1Cc1ccccc1 | 92.4%
CSC1=CC(=O)c2ccccc2C1=O | 91.5%
Cc1ccc(C2SCC(=O)N2NC(=O)c2[nH]c3ccc(F)cc3c2-c2ccccc2)cc1 (stereo not given) | 86.5%
O=C1CC(c2ccsc2)c2snc(-c3ccc(Cl)cc3)c2N1 (stereo not given) | 24.2%
CN1CCn2c(c(Sc3ccc(C(=O)NO)cc3)c3ccccc32)C1=O | 4.23% (active)
Cc1ccc(S(=O)(=O)c2ccc3[nH]c(=O)[nH]c(=O)c3c2)cc1 | 102%
Cn1c2ccccc2c2nn(C(=O)c3ccccc3)c(=O)nc21 | 108%
O=S(=O)(OCCO)c1ccccc1 | 110%
COC(=O)C1C2CC3c4[nH]c5cc(OC)ccc5c4CCN3CC2CC(OC2CCCCO2)C1OC (stereo not given) | 82.8%
O=C(c1ccc2ncc(-c3nc(NC4CC4)ncc3F)n2c1)N1CCOCC1 | -30.3% (active)
C=CC[P+](c1ccccc1)(c1ccccc1)c1ccccc1 | 81.5%
COc1ccc(-c2nc3sccn3c2/C=C/C(=O)c2cc(OC)c(OC)c(OC)c2)cc1OC | -2.58% (active)
Oc1ccccc1/C=N/Nc1nc2ccccc2s1 | 78.3%
COc1ccc(-c2csc3c2-n2cccc2C3=O)cc1O | 38.5%
CC(C)(C)CC(C)(C)N(CSc1ccc(Cl)cc1)CSc1ccc(Cl)cc1 | -7.24% (active)
CCOC(=O)C(CC(c1ccccc1)N1CCCCC1)[N+](=O)[O-] (stereo not given) | 88.4%
